Only some compounds are listed: those with a hit (about 3% of all), similar ones and a draw of the others.
PPC-1+TRAIL kill = compounds killing PPC-1 cancer cells with TRAIL present (potentiator screen, no TRAIL-free arm). cell killing (% activity), % at 4 µM or 5 µM. PPC-1 cells + TRAIL, ATPLite viability luminescence. 220,000 compounds, 0.41% hits. AID 1443;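 active means cell killing above 50% in the first pass at 4 µM, then a duplicate retest at 5 µM averaging 50% or more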;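 further: plate controls were cells with TRAIL plus DMSO for no effect and medium-only wells lacking cells for full effect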
SENP8 block-1 = blocks the human protease SENP8; 330,000 compounds, 1.2% hits; purified SENP8, Z-RLRGG-aminoluciferin cleavage, luminescence; inhibition, % at 10 µM; in the data active means inhibition above about 50%
SENP8 block-2 = SENP8 (human) protease inhibition; 360,000 compounds, 0.64% hits; inhibition, % at 20 µM; Q96LD8; AID 602440; recombinant SENP8, Nedd8 substrate fluorescence; in the data active means inhibition mostly above about 40%, no sharp cut-off; inactive means mostly below about 27%
C8 TRAIL sens = sensitizes caspase-8 expressing cells to TRAIL; NB7+C8 cells + TRAIL, ATPlite viability luminescence; inhibition (viability loss, TRAIL sensitization), % at 10 µM; 360,000 compounds, 1% hits; AID 624354;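 active means compounds causing at least 50% loss of cell viability in the single-dose screen, relative to plate controls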
SENP7 inh = SENP7 protease inhibition. Q9BQF6. recombinant SENP7, Z-RLRGG-aminoluciferin luminescence, 40 min. inhibition, % at 5 µM. 330,000 compounds, 1.5% hits;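 active means inhibition above about 50% at the single test dose, limit read from the data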;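 further: plate controls were DMSO with enzyme for no effect and no enzyme buffer wells for full effect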
SENP6 inh = SENP6 protease inhibition; Q9GZR1; inhibition, % at 10 µM; 330,000 compounds, 1.8% hits; Recombinant SENP6 catalytic domain, aminoluciferin luminescence;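 active means inhibition above about 50% at the single tested dose, limit read from the data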;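 further: plate controls were DMSO wells with enzyme for no effect and DMSO wells lacking enzyme for full effect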
Target sequence (Q9GZR1 628-1112 limits assumed): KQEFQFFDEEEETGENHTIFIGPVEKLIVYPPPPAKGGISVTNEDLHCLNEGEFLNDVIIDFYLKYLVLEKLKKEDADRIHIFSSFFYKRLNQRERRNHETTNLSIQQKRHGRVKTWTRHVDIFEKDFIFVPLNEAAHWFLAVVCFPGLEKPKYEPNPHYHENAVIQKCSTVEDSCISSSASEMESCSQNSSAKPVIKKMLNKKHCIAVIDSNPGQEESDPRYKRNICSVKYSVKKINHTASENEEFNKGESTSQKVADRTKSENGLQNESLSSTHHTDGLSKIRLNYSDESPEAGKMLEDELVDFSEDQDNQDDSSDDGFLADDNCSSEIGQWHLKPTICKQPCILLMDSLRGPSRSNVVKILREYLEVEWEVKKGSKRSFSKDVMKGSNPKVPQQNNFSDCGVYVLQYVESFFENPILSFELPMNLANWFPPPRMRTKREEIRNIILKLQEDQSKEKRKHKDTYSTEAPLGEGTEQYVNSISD
Starred values were filed as active, the others as inactive; i = inactive; / = not tested or not shown; ! = a repeat was not active.

SMILES | PPC-1+TRAIL kill | SENP8 block-1 | SENP8 block-2 | C8 TRAIL sens | SENP7 inh | SENP6 inh
COc1ccc2[nH]c3c(NCCC4=CCCCC4)ncnc3c2c1 | / | / | -436 | 54* | / | /
COc1ccc(-c2nc3ccccn3c2NCc2ccc3c(c2)OCO3)cc1 | 22 | 2 | i | 21 | 5 | 27
CCOC(=O)C1(C)CCCN(C(=O)c2ccc(OC)cc2)C1 (centres undefined) | / | / | 10 | 1 | / | /
CCCc1cc(=O)[nH]c(SCC(=O)c2c(N)n(C3CC3)c(=O)[nH]c2=O)n1 | / | 0 | 11 | 85* | -1 | 2
O=C1CCCC/C1=C\Nc1ccc(C(=O)O)c(O)c1 | -4 | 36 | -7 | 0 | 22 | 62*
CCC(C)Sc1cc(-c2nc3ccc(C)cn3c2NCc2ccccc2)ccc1OC (centres undefined) | / | / | i | 84*! | / | /
O=C(O)c1ccc(N/N=C/C2=Cc3ccccc3OC2)cc1 | 13 | 98* | -231 | -16 | 99* | 101*
COc1ccc(N2CCN(C(CNC(=O)C(=O)NCCc3c[nH]c4ccccc34)c3ccco3)CC2)cc1 (centres undefined) | 14 | -5 | 6 | 21 | -11 | -23
Cc1ccc2nc(N3C(=O)C(O)=C(C(=O)c4cc5ccccc5o4)C3c3cccs3)sc2c1 (centres undefined) | 23 | 68* | -85 | 16 | 78* | 88*
COc1cc(C=NNc2ccc(S(=O)(=O)Nc3ccccc3C(=O)O)cc2[N+](=O)[O-])ccc1O | / | -16 | 46* | 5 | -8 | 0
COc1cccc(CNc2ncc(Br)cc2Br)c1O | -7 | -6 | 40* | -6 | -8 | -14
O=c1c2cc(Cl)ccc2[nH]c(=S)n1Cc1cccs1 | 15 | -10 | 15 | -12 | 8 | -14
Cc1nc2ccc(C(=O)N3c4ccccc4N=C(c4ccc5c(c4)OCO5)C3C(=O)NCc3ccccc3)cc2[nH]1 (centres undefined) | / | / | -165 | 1 | / | /
CC(C)C(NC(=O)c1ccc(C(C)(C)C)cc1)C(=O)N1CCC(C(N)=O)CC1 (centres undefined) | / | 9 | 1 | -12 | 1 | -5
COc1ccc(CCNC(=O)[C@H](C)N2C(=O)N3CCc4c([nH]c5ccccc45)[C@@]3(C)C2=O)cc1OC | / | -2 | 26 | -1 | -1 | 7
N/C(=N/OCc1cccc([N+](=O)[O-])c1)c1nonc1N | 15 | -8 | 0 | 7 | -5 | -22
O=C(Cn1ncc(Cl)c(Cl)c1=O)Nc1ccc2c(c1)OCO2 | / | -2 | 14 | 94* | 13 | 9
CC1(C(=O)NS(=O)(=O)c2ccccc2OC(F)(F)F)CCN1C(=O)Cc1ccccc1 (centres undefined) | / | / | 20 | -17 | / | /
Cc1ccc(N=Nc2c(O)c3ccccc3[nH]c2=O)c(S(=O)(=O)N(C)C)c1 | 55* | / | / | / | / | /
CN(C)c1ccc(C=Cc2cnccn2)cc1 | / | / | -490 | 80* | / | /
O=C(NOCc1ccccc1)c1ccc(Cl)cc1 | / | -4 | 13 | 51* | 19 | 25
COc1ccc(Oc2c(Cl)cnn(-c3ccc(Cl)c(Cl)c3)c2=O)cc1 | 9 | -6 | 10 | 89* | -11 | -3
O=C(Cc1ccccc1)NCC(=O)N1CCN(c2ccccc2)CC1 | / | 3 | 11 | -2 | -7 | -4
O=C(NCc1ccccc1)c1ccc(C(=O)NCc2ccccc2)cc1 | / | / | 15 | 4 | / | /
COc1ccc(/C(N)=N/OC(=O)CC2CCCCC2)cc1OC | / | -7 | 6 | 73* | 2 | -5
SMILES | PPC-1+TRAIL kill | SENP8 block-1 | SENP8 block-2 | C8 TRAIL sens | SENP7 inh | SENP6 inh
O=C(Nc1cnn(C23CC4CC(CC(C4)C2)C3)c1)c1cnn2c(C(F)(F)F)cc(-c3ccco3)nc12 | 5 | 7 | 15 | 64* | 1 | -7
COc1ccc2oc(-c3ccc(NC(=O)c4ccc(N5CCOCC5)c([N+](=O)[O-])c4)cc3)nc2c1 | 14 | -10 | 18 | 50* | -1 | -6
CC(C)CCNC(=O)c1onc(CSc2nc3ccccc3[nH]2)c1C(=O)NCCC(C)C | / | 0 | 14 | -13 | -4 | 3
CC1CCCCN1CCn1c(=S)[nH]c2cc3c(cc2c1=O)OCO3 (centres undefined) | 3 | 7 | -14 | 0 | -1 | -12
CCCc1cc(=O)[nH]c(SCC(=O)NC2(C#N)CCCCC2)n1 | / | -6 | 7 | -5 | 3 | -10
O=S(=O)(NC1c2cccc3cccc(c23)C1N1CCNCC1)c1ccc(Cl)cc1 (centres undefined) | 11 | -2 | 16 | 12 | -8 | 11
COc1cc(/C=N/NC(=O)C2CC(=O)N(c3ccc(C)cc3)C2)cc(OC)c1OC (centres undefined) | / | 1 | 9 | 8 | 4 | 2
O=C(O)c1ccc(N=Nc2c(O)[nH]c3ccccc23)cc1 | 9 | 97* | 16 | 15 | 100* | 99*
COc1ccc(NC(=O)CN(C)C(=O)c2cccc(S(=O)(=O)N3CCN(c4ccc(F)cc4)CC3)c2)cc1 | / | / | 10 | 19 | / | /
COC(=O)c1cccc(-n2sc3ccccc3c2=O)c1 | / | 57* | 8 | -6 | 19 | 70*
Cc1cc(C)c2c(c1)/C(=C/C(=O)c1ccc(Br)s1)C(=O)N2 | 20 | -1 | 20 | 84* | 6 | -4
CC(C)CC(=O)/C(=C\c1ccc(Cl)cc1Cl)n1cncn1 | 9 | / | -4 | 64* | / | /
COc1ccc(C(=O)N/N=C/c2ccc(N(C)c3ccccc3)cc2)cc1 | / | -11 | -394 | 19 | -5 | -31
CCOc1ccc(C=NNc2ccc(S(=O)(=O)Nc3ccccc3C(=O)O)cc2[N+](=O)[O-])cc1OC | / | -8 | 52* | 10 | -4 | -34
Cc1ccc(Nc2nnc(SCC(=O)c3c(N)n(C4CC4)c(=O)[nH]c3=O)s2)cc1C | / | -1 | -6 | 55* | -1 | -17
Cc1cc(C=C2C(=O)CCCC2=O)c(C)n1-c1ccccc1 | 3 | -3 | 21 | -7 | 2 | 8
CCOC(=O)c1cnc2c(-c3cccc(Br)c3)cnn2c1C | 1 | 1 | 14 | -5 | 55* | 15
Cc1ccc(/C([O-])=C(/C(=S)NCc2ccco2)[n+]2ccccc2)cc1 | -8 | 0 | / | / | 4 | 18
COc1ccc(Br)cc1-c1noc(-c2ccncc2)n1 | 16 | -2 | 21 | -3 | 1 | 4
c1ccc(-c2ccccc2OCCOCCN2CCOCC2)cc1 | / | -2 | 12 | 7 | 10 | -13
CCOC(=O)NC(=O)/C(C#N)=N\Nc1ccc(Cl)cc1 | 2 | -4 | 43* | -3 | -9 | -8
O=C(N=Nc1c(O)n(Cc2ccccc2)c2ccccc12)c1ccncc1 | 3 | -12 | 42* | -2 | 7 | 26
CCC(Oc1ccccc1)C(=O)NC1C(=O)N2C1SC(C)(C)C2C(=O)O (centres undefined) | 21 | -1 | 15 | -3 | 61* | 19
